Results on 45 molecules are retold here after PubChem BioAssay AID2685 (National Center for Advancing Translational Sciences (NCATS), 2010).

Out of some 320,000 compounds screened, about 2,100 (0.66%) were called active. About 53% were inconclusive and are not listed. Calls come from the whole dose curve; as a rule, active = well fitted inhibition curve with a large enough effect in the signal ratio, with a control signal flat (not every such curve was filed as active); inconclusive = small, poorly fitted or top-dose-only effect, or effect the other way, or a change in a side signal; inactive = flat fitted curve, though single readings scatter; the % refers to the signal ratio. Many of the other results were omitted from the sample, so actives are more common in it than they were.
Potency is the fitted concentration of half-maximal effect.

The assay can be described thus: qHTS Assay for Lipid Storage Modulators in Drosophila S3 Cells.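 For cell number change: cells counted by Cell Tracker Red CMTPX staining in the red channel.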 For lipid storage change, negative = inhibition: % is set by controls: 0 for no effect and ±100 for the full control effect. Particulars: BODIPY lipid droplet fluorescence, 18-24 h, cells fed with added oleic acid; cell number change: measured here: cell count max response; series mostly up to 46.1 µM; lipid storage change, negative = inhibition: at the top concentration. A digest of the protocol: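 Drosophila S3 cells loaded with oleic acid (400 uM, as added) and compounds at several concentrations; lipid droplets imaged by 488-nm laser-scanning cytometry, 500–530 nm intensity and object ratio to cell channel. Percent activity normalized to 20 uM Triacsin C.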
Background: Quantitative high-throughput screening tests each substance at several concentrations.
On to `Oc1ccc[n+](CCCCC[n+]2cccc(O)c2)c1`, for which the “lipid storage change, negative = inhibition” value is -6.79% (inactive) and the cell number change amounted to -10%.
For `Cc1nc2sc3c(c2c(=O)o1)CCCC3`, the Potency is 29.1 µM (active) and the cell number change was 5.3%.
Consider `Cc1c(C(=O)N/N=C/C(C)C)[nH]c2ccc([N+](=O)[O-])cc12`, for which the “lipid storage change, negative = inhibition” value is 1.18% (inactive) and the cell number change is -4.9%.
In the same order, the values of `CCOC(=O)Cn1c(=O)c2c(nc3n2CCS3)n(C)c1=O` are 11.5% (inactive) and 2.48%.
On the same counts, the results for `CCCN1CCN(C(=O)c2noc3c2COc2ccc(C)cc2-3)CC1` are -30.8% (inactive) and -19.6%.
With `O=C(Nc1cccc(NC(=O)c2ccc([N+](=O)[O-])o2)c1)c1ccco1`, the Potency was 5.8 µM (active) and the cell number change was 19.2%.
`O=C(N/N=C/c1ccc2ccccc2c1)c1ccc(COc2ccc3c(c2)CCC3)o1`: the “lipid storage change, negative = inhibition” value is -2.67% (inactive) and the cell number change was -8.3%.
In the same order, the values of `COCCCNCCCOc1ccc(C)cc1Br` are 9.41% (inactive) and -14.3%.
In the same order, the values of `COc1ccc(-n2nc([N+](=O)[O-])c(=NCCc3ccc(C)cc3)n2O)cc1` are -6.21% (inactive) and -0.674%.
With `Cc1nc([N+](=O)[O-])cn1-c1ccc(N)cc1`, the “lipid storage change, negative = inhibition” value is -3.85% (inactive) and the cell number change is -2.93%.
Take `CS(=O)(=O)N1N=C(c2ccccc2)CC1c1cccs1` (stereo not drawn): the outcome was inactive and the cell number change is -4.84%.
Regarding `CCN(CC)c1ccc(/C=N/Nc2ccccc2)c(O)c1`, the “lipid storage change, negative = inhibition” value was 6.59% (inactive) and the cell number change is -10.7%.
For the molecule `Cc1cc(C)cc(C(=O)Nc2cc3c4c(c2)CC(=O)N4CCC3)c1`, the cell number change was found to be -11.8% and the lipid storage change, negative = inhibition was -15.8% [at 0.0737 µM] (inactive).
As for `CN(Cc1c(C(=O)N/N=C/c2ccc(O)cc2)nnn1-c1nonc1N)c1ccccc1`, the outcome was inactive and the cell number change is -9.24%.
On the same counts, the results for `CCOc1ccccc1NC(=O)C1CCCN(S(=O)(=O)c2cccc3nsnc23)C1` (stereo not drawn) are “inactive” and -15.5%.
As to `CSc1c(CC(=O)NCCCO)n(Cc2ccccc2)c2ccccc12`, the “lipid storage change, negative = inhibition” value is -9.68% (inactive) and the cell number change was -1.72%.
For `Cc1cnc(C(=O)N2CCCC(C(=O)c3cccc(OC(C)C)c3)C2)cn1` (stereo not drawn), the “lipid storage change, negative = inhibition” value is 2.98% (inactive) and the cell number change was -12.5%.
Turning to `CC(NC(=O)C1CCCCC1)c1ccc2c(c1)OCCO2` (stereo not drawn), the molecule was classed as inactive.
Turning to `CCCc1ccc2oc(C(=O)N3CCN(c4cnccn4)CC3)c(C)c2c1`, the “lipid storage change, negative = inhibition” value is 0.562% (inactive) and the cell number change worked out at -14.5%.
On the same counts, the results for `Brc1ccccc1OCCNCc1ccccc1` are 7.29% (inactive) and 17.2%.
For the molecule `COc1cccc(NC(=O)C(C)Sc2nnc(C3CC3)n2C2CC2)c1` (stereo not drawn), the “lipid storage change, negative = inhibition” value was -7.9% (inactive) and the cell number change is -1.32%.
In the same order, the values of `Cc1ccc(C2(c3noc(CN4C[C@@H](C)O[C@@H](C)C4)n3)CCCC2)cc1` are -0.0819% (inactive) and -4.24%.
For `CCc1nnc(NC(=O)Cc2ccc(OC)c(OC)c2)s1`, the “lipid storage change, negative = inhibition” value is -9.59% (inactive) and the cell number change is 9.15%.
Take `COc1ccc(C2CC(=O)N(CC(=O)NCC3CCCO3)c3ccccc3S2)cc1` (stereo not drawn): the “lipid storage change, negative = inhibition” value is 5.52% (inactive) and the cell number change was 0.213%.
In the same order, the values of `O=S(=O)(c1ccc2ccccc2c1)N1CCCCCC1` are -25% (inactive) and 0.283%.
As for `COc1ccc(C(=O)O)cc1S(=O)(=O)N1CCN(c2ccccn2)CC1`, the Potency was 0.82 µM (active) and the cell number change was 2.78%.
For the molecule `O=C1NC2(CCCCCC2)C(=O)N1Cc1ccc(Br)cc1`, the “lipid storage change, negative = inhibition” value is 23% (inactive) and the cell number change was -22.7%.
On the same counts, the results for `N#Cc1nc(Cc2ccccc2)oc1NCc1ccccc1` are -3.57% (inactive) and -21%.
Consider `Clc1ccc(-c2nnc(CNC3CC3)o2)cc1`, for which the “lipid storage change, negative = inhibition” value was 15.9% (inactive) and the cell number change was found to be 6.34%.
For `CCCCCCn1c(=O)c(C(=O)N/N=C/c2cccc(F)c2)c(O)c2ccccc21`, the “lipid storage change, negative = inhibition” value is -4% (inactive) and the cell number change was 5.21%.
In the same order, the values of `COc1ccc2c(c1)[nH]c1c(=O)n(N)cnc12` are 8.27% (inactive) and 6.47%.
On the same counts, the results for `COc1ccc(NC(=O)c2cccc([N+](=O)[O-])c2)cc1` are -3.42% (inactive) and 0.213%.
Turning to `CN(Cc1cccc(F)c1)C(=O)c1cc(S(=O)(=O)N2CCOCC2)ccc1N1CCCC1`, the result was inactive and the cell number change worked out at -6.74%.
`Cc1cc(S(=O)(=O)NCc2ccccc2)ccc1OCC(=O)NCc1ccncc1`: the “lipid storage change, negative = inhibition” value was 6.29% (inactive) and the cell number change was 13.5%.
On the same counts, the results for `CCc1c(C)nc(N)n2c(SCC(=O)Nc3ccccc3OC)nnc12` are 18.2% (inactive) and 6.92%.
Turning to `C1CCC(OCCN2CCN(CCOC3CCCCC3)CC2)CC1`, the Potency was 25.9 µM (active) and the cell number change was 6%.
On the same counts, the results for `CCN1C(=O)/C(=C\c2ccc(-c3cccc(C(=O)OC)c3)o2)SC1=Nc1ccc(C(=O)O)cc1` are 6.51 µM (active) and -21.2%.
On to `Cc1cccc(CSc2nnc([C@@H]3CCCN3C(=O)OC(C)(C)C)o2)c1`, for which the “lipid storage change, negative = inhibition” value was 0.387% (inactive) and the cell number change was 6.08%.
Take `CCC1=Nc2ccccc2-c2nnc(SC)nc2O1`: the molecule was classed as inactive.
Consider `COP(=O)(OC)C(Nc1cc(Cl)cc(Cl)c1)c1cccc(O)c1` (stereo not drawn), for which the “lipid storage change, negative = inhibition” value is -23% (inactive) and the cell number change stood at -20.9%.
`COc1ccc([C@@H]2[C@@H]3C(=O)N(C(C)(C)C)C(=O)[C@@H]3[C@]3(CC(C)C)C(=O)N(c4ccc(C(F)(F)F)cc4)C(=O)N23)cc1`: the Potency is 20.6 µM (active) and the cell number change was 18.1%.
In the same order, the values of `CC(OC(=O)Cc1c(F)cccc1Cl)C(=O)NC1CCCCC1C` (stereo not drawn) are 16.4 µM (active) and -24.1%.
`O=[N+]([O-])c1ccc(-c2ccc(/C=N/Nc3nc(NCc4ccccc4)nc(N4CCOCC4)n3)o2)cc1`: the Potency was 18.4 µM (active) and the cell number change was determined as 14.1%.
In the case of `NC(=O)C1CCN(c2ccnc3cc(Cl)ccc23)CC1`, the “lipid storage change, negative = inhibition” value was -18.4% (inactive) and the cell number change was found to be -7.1%.
As to `CCOc1ccc(-n2ccnc(SCC(=O)NCCc3ccccc3)c2=O)cc1`, the “lipid storage change, negative = inhibition” value was 22.2% (inactive) and the cell number change is -8.43%.
